Screening data: PubChem BioAssay, National Center for Advancing Translational Sciences (NCATS)
This is a sample that favours compounds with a hit; in the whole collection about 11% have one here.
G9a block: qHTS Assay for Inhibitors of Histone Lysine Methyltransferase G9a; G9a H3K9 monomethylation, AlphaScreen, 2 h; Potency, µM (highest dose often 102 µM), inactives show at the top dose activity, negative = inhibition, actives largely listed as inhibitors; 8.8% of 350,000 active; also: potency is read from the fitted curve at half-maximal effect; nearly all actives have a fitted effect of over 75% in size
Target sequence (Q96KQ7 913-1193 limits assumed): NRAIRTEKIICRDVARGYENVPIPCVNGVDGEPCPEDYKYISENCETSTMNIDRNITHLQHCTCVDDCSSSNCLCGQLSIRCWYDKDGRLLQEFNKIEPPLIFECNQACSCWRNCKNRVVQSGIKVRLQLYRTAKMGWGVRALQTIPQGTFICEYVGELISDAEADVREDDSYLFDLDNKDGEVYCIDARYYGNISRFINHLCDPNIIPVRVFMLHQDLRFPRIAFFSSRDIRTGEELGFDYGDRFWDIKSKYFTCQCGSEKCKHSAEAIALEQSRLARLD
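G9a (20 nM) preincubated 15 min RT with compounds, then 500 nM biotinylated H3K9 peptide and 20 uM SAM added; 2 h RT reaction. Monomethyl-H3K9 product detected by AlphaScreen with anti-H3K9me1 antibody, streptavidin donor and anti-rabbit IgG acceptor beads.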
Tau fluor counter: Counterscreen qHTS for Inhibitors of Tau Fibril Formation, Fluorescence Polarization; 0.93% of 280,000 active; Potency, µM (doses to about 57.7 µM), without a hit: at the highest dose activity change, negative = decrease; tau K18 P301L Alexa594 fluorescence, heparin fibrillization; also: potency is read from the fitted curve at half-maximal effect; nearly all actives have a fitted effect of over 55% in size
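Human K18 P301L tau (15 uM unlabeled plus 0.24 uM Alexa 594-labeled, final) in 100 mM sodium acetate pH 7 was mixed with compound and 20 uM heparin and incubated 6 hr at 37 C.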
Coupling enz: qHTS Assay for Inhibitors of Fructose-1,6-bisphosphate Aldolase from Giardia Lamblia: Coupling assay counterscreen | coupling enzyme system counterscreen, AmpLite Red fluorescence | activity change, negative = inhibition, % at 58.2 µM, hits read low | 0.67% of 290,000 active; in the data active = activity change below about -30%
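Final compound at 57.5 uM, incubated 10 min at RT with coupling enzyme reagent (glyceraldehyde-3-phosphate), then 20 min with substrate and AmpLite Red detection. Fluorescence read at 525/598 nm; tests interference with the coupling assay, not aldolase inhibition.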
Sfp PPTase inh: qHTS Assay for Inhibitors of Bacillus subtilis Sfp phosphopantetheinyl transferase (PPTase) | 4'-phosphopantetheinyl transferase ffp (Bacillus subtilis), Q9F4F7 | Biochemical Sfp PPTase activity, qHTS | Potency, µM, for the others: largest response in the series, negative = inhibition, hits mostly inhibitors | 3.5% of 310,000 active | AID 1490, 2009;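 also: the enzyme is Sfp with the accession as filed and its product quenches rhodamine fluorescence; potency is read from the fitted curve at half-maximal effect; 0% = enzyme reaction without inhibitor and -100% = no enzyme wells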
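Step 1, compound plus 15 nM Sfp-PPTase, 15 min, room temperature. Step 2, add rhodamine-CoA (5 uM) and BHQ-2-YbbR (12.5 uM). Step 3, read 525/598 nm fluorescence at 0 and 30 min.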
Tau FP inhib: qHTS for Inhibitors of Tau Fibril Formation, Fluorescence Polarization | AID 1468, 2008 | Microtubule-associated protein tau (Homo sapiens), P10636 | 0.39% of 280,000 active | Potency, µM (highest dose often 57.7 µM), for the others: top-dose activity, negative = inhibition, actives largely listed as inhibitors | K18 P301L tau heparin fibrillization, Alexa594 FP, 6 h; also: potency is read from the fitted curve at half-maximal effect; nearly all actives have a fitted effect of over 55% in size
Target sequence (P10636 561-689 P618L limits assumed): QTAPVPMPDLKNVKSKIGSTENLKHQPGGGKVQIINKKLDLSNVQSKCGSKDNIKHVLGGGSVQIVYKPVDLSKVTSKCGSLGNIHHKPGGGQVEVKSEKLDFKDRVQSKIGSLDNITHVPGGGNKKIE
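Heparin (20 uM) drove fibril formation of recombinant tau K18 P301L, 15 uM unlabeled with 0.24 uM Alexa 594 label, for 6 hr at 37 C in 100 mM sodium acetate pH 7. Fluorescence polarization (555/632 nm) read 1 hr after 30 uM ThT.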
Tau fibril ThT: qHTS for Inhibitors of Tau Fibril Formation, Thioflavin T Binding | Microtubule-associated protein tau (Homo sapiens), P10636 | recombinant tau K18 P301L (four-repeat tau fragment), heparin-induced fibrillization, ThT fluorescence | Potency, µM (titrated, usually from 57.4 µM), for inactives: top-dose activity, negative = inhibition, usual class: inhibitors | 2.1% of 270,000 active | AID 1460, 2008; also: potency is read from the fitted curve at half-maximal effect; nearly all actives have a fitted effect of over 55% in size
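Recombinant human tau K18 fragment […] carrying P301L, 15 uM unlabeled plus 0.24 uM Alexa 594-labeled, was fibrillized with 20 uM heparin in 100 mM sodium acetate pH 7 for 6 hr at 37 C; 30 uM ThT fluorescence read after 1 hr.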
* marks the source's active call; other numbers are inactive results; ? = inconclusive; . = no result shown; [ ] = another dose, or the depositor's remark. Unless noted, calls follow the shape of the dose curve; as a rule, active = well fitted curve in the direction sought with a large enough effect; inconclusive = small, poorly fitted or top-dose-only effect, or another doubt; inactive = no such curve, though single readings can be large; an effect the other way counts as inactive or inconclusive. Unless noted, % is scaled to controls: 0 for no effect and ±100 for the full control effect.

SMILES	G9a block	Tau fluor counter	Coupling enz	Sfp PPTase inh	Tau FP inhib	Tau fibril ThT
COC(=O)c1ccc(C2N=C(c3cccs3)CC(c3ccccc3O)N2)cc1 (centres undefined)	45µM*	-23%	1	-9%	13%	?
C(=N\n1c2ccccc2c2ccccc21)/c1ccccc1	19%[59 µM]	-19%	1	-13%	?	-7%
CCOC(=O)N1CCN(C(=O)CCc2nc3sc4c(c3c(=O)[nH]2)CCCC4)CC1	17%	-6%	6	12%	-3%	-15%
C/C(=N\Nc1ccc([N+](=O)[O-])cc1)c1ccc(O)cc1	?	?	-11	6%	13%	3.2µM*
CCOC(=O)c1c(NC(=O)CSc2ncn[nH]2)sc(C(C)=O)c1C	19%	.	.	18%	.	.
Cc1cc(C)cc(NC(=O)c2cc(S(=O)(=O)N3CCC(C)CC3)cn2C)c1	35%[59 µM]	13%	.	.	0%	5%
COCCCNc1oc(COc2ccc(Cl)cc2Cl)nc1C#N	32µM*	-20%	-7	-7%	2%	?
COCCCNC(=O)c1c[nH]c2ccc(S(=O)(=O)N3CCC(C)CC3)cc2c1=O	-6%	-29%	2	10%	?	2%
CCCCN(C/C=C/c1ccccc1OC)Cc1ccccc1	18µM*	.	-1	-3%	.	.
O=C(O)CSCc1cnn(-c2ccccc2)c1-n1cccc1	-42%[59 µM]	?	0	-24%	?	?
Cc1cc(C(=O)CSc2n[nH]c(N)n2)c(C)n1-c1ccc(F)cc1	?	-3%	1	-10%	3%	-7%
CC(=O)c1cccc(NC(=O)C(C)n2c(=O)cc(-c3ccccc3)c3c(C)nn(C)c32)c1 (centres undefined)	-2%[59 µM]	-16%	.	.	10%	-6%
CCCCn1c(CCC(=O)O)ccc1-c1cccs1	?	1%	8	?	-1%	-17%
O=C(CN1CCOCC1)Nc1ccc2c(c1)OCCO2	20µM*	-1%	-3	?	-11%	-1%
O=C(CCc1ccccc1)NNC(=O)CCc1ccccc1	13%	.	4	5%	.	.
CCn1cc(S(=O)(=O)N2CCCC2)cn1	.	.	.	8%	.	.
CCOC(=O)/C(C#N)=C1\C(=O)N(Cc2ccccc2)c2ccccc21	.	?	-26	35µM*	?	35µM*
Cc1c(N=C2NN=C(c3c[nH]c4ccccc34)CS2)c(=O)n(-c2ccccc2)n1C	45µM*	?	0	?	-11%	?
CC(=O)NCCC(=O)Nc1cc(S(=O)(=O)N2CCOCC2)ccc1Oc1ccccc1	3%	.	1	14%	.	.
CC(Sc1n[nH]c(-c2ccccc2F)n1)C(=O)Nc1ccc(S(N)(=O)=O)cc1 (centres undefined)	14%[12.7 µM]	.	.	.	.	.
Cc1nnc(C)n1/N=C/c1cc(Br)ccc1O	10µM*	-8%	1	-22%	-3%	-10%
O=C(CCS(=O)(=O)Cc1ccccc1)N1CCN(c2ccc([N+](=O)[O-])cc2)CC1	?	-15%	1	15%	-5%	?
COCCn1c(SCC(=O)c2ccc(F)cc2)nnc1C(C)C	?	-2%	5	56µM*	-5%	-10%
Cc1cc(C(=O)COC(=O)c2ccc(N)c([N+](=O)[O-])c2)c(C)n1Cc1ccc2c(c1)OCO2	-3%[12.7 µM]	4.5µM*[quencher]	-1	11%	?	?
O=C(O)CCCNc1cc(N2CCN(C3CCCCC3)CC2)c2noc3c2c1C(=O)c1ccccc1-3	16µM*	?	.	.	?	8.9µM*
SMILES	G9a block	Tau fluor counter	Coupling enz	Sfp PPTase inh	Tau FP inhib	Tau fibril ThT
CN(CC(=O)Nc1cccc(F)c1)C(=O)CNS(=O)(=O)c1ccc(N(C)C)c([N+](=O)[O-])c1	50µM*	.	.	.	.	.
S=c1[nH]nc(COc2ccccc2)n1/N=C/c1c(Cl)cccc1Cl	2µM*	.	3	-15%	.	.
Cc1cccnc1Nc1nc(-c2ccc(O)c(O)c2)cs1	11µM*	13µM*[quencher]	-20	50µM*	-2%	7.9µM*
O=c1c2cccc(Cl)c2nc2n1Cc1ccccc1-2	.	-22%	2	14µM*	?	?
COc1ccc(S(=O)(=O)N/N=c2\oc3c(OC)cccc3cc2S(=O)(=O)c2ccc(C)cc2)cc1OC	-13%	-19%	2	9%	-5%	-10%
CC(=O)c1ccc(NC(=O)CN2C(=O)CCc3ccccc32)cc1	-21%[59 µM]	-23%	.	.	-1%	?
COc1ccc(OC)c(NC(=O)c2c(NCc3sccc3C)sc3c2CCCCC3)c1	?	?	.	.	-5%	?
CCOC(=O)c1cnc(N2CCN(C(=O)OCC)CC2)[nH]c1=O	?	-6%	5	-2%	-10%	?
Cc1ccc(-n2nc(C)c3nc(CCC(=O)Nc4ccc(F)cc4)c(=O)n(C)c32)cc1	27%[59 µM]	12%	.	.	-2%	12%
CC1CCC2(CC1)NC(=O)N(CC(=O)Nc1ccc3c(c1)OCCO3)C2=O (centres undefined)	-1%	3%	-3	4%	-2%	3%
CCn1c(C)[n+](CCOC(C)=O)c2cc(Cl)c(Cl)cc21	.	-10%	4	-21%	-12%	-10%
CCC1CCc2sc(C(=O)N(C)CC(=O)Nc3ccc(N4CCOCC4)cc3)cc2C1 (centres undefined)	45µM*	.	.	.	.	.
CCCCc1ccc(N=N/C(C(=O)Nc2ccc(NC(C)=O)cc2OC)=C(/C)O)cc1	35µM*	-14%	-1	-14%	-1%	?
CCc1oc2ccccc2c1C(=O)c1cc(I)c(O)c(I)c1	-40%[59 µM]	.	.	40µM*	.	.
Cc1ccc(C(c2sc3nc(-c4ccco4)nn3c2O)N2CCN(Cc3ccccc3)CC2)cc1 (centres undefined)	?	-20%	.	.	-4%	-15%
CC1(C)CC(=O)C(N=Nc2cc(S(=O)(=O)N3CCOCC3)ccc2Cl)=C(O)C1	50µM*	-18%	-2	-2%	-8%	-9%
Cc1cc2ccccc2c(=O)[nH]1	23%[12.7 µM]	-8%	1	13%	-2%	-10%
